Consider 40 molecules from PubChem BioAssay (NCI).

SMILES strings stand for the structures. Values joined by “and” are separate entries in the source; they are usually repeats but may differ in a detail not shown here. Identical values can stand only once. Compounds without any hit were thinned out: in the full panel of roughly 83,000, 20% have a hit.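 Negative percent growth values reflect cell death: -40 means 40% of the cells present at the start died, and -100 means all died.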 A number with no mark means an inactive call. Active and inactive are the calls of the source. The calls were made as follows: active = growth percent below 10; inactive = the rest.

This experiment concerns HL-60(TB) leukemia. Kind of experiment: NCI-60 one-dose screen, 48 h (100 = growth as untreated, 0 = no growth, -100 = all killed). As to conditions: 10 µM unless noted.
With `COC(=O)[C@]1(C)CCC[C@]2(C)[C@H]3C[C@H]4C(C(C)C)=C[C@]3(CC[C@H]21)[C@@H]1C(=O)N(CCC#N)C(=O)[C@@H]14`, the growth was 44.4%.
For `CC(C)CC(CC1=CCC2CC1C2(C)C)C1=C(O)C(C)(C)C(=O)C(C)(C)C1=O` (stereo not given), the growth was -45.3% (active).
Consider `C[C@H]1[C@H](C)CC[C@]2(C(=O)Nc3ccc4ncccc4c3)CC[C@]3(C)C(=CC[C@@H]4[C@@]5(C)CCCNC(C)(C)[C@@H]5CC[C@]43C)[C@H]12`, for which the growth was -45.2% (active).
For `COc1cc2c(cc1OCCCOc1ccc(-c3cc4ccccc4c4ccccc34)cc1)N=C[C@@H]1CCCN1C2=O` the value was -11.8% (active); for `CCOc1ccc2cc(-c3nn(CC4CCNCC4)c4ncnc(N)c34)ccc2c1`, 98.1% and 19.7%; for `CCOC(=O)C1=C(N)Oc2c(sc3c(CC)cccc23)C1c1ccc(F)cc1` (stereo not given), 23.7%.
As to `COP(=O)(OC)C(C)(C)CC(=O)CC(C#N)(C#N)C(C#N)C#N`, the growth is 103%.
Then `CCOc1nc(-c2ccccc2)cc2c(O)c(C(=O)N/N=C/c3ccccc3)[nH]c(=O)c12`, with 101%; and `Nc1nc2c3ccncc3cc(-c3cccc(Cl)c3)c2c2cnccc12`, with 6.71% (active); and `Cn1cnc([N+](=O)[O-])c1S(=O)(=O)Oc1cccc2ccccc12`, with 4.37% (active).
Then `CCc1n(Cc2ccc3ccccc3c2)cc[n+]1Cc1ccc2ccccc2c1`, with -54% (active); and `Cn1c(O)c(C=NCCN=Cc2c(O)n(C)c(=O)n(C)c2=O)c(=O)n(C)c1=O`, with -60% (active); and `NS(=O)(=O)c1ccc(CCN2C(=O)C=CC2=O)cc1`, with 99.6%.
For `CC1(C)CC[C@]2(C(=O)O)CC[C@]3(C)C(=CC[C@@H]4[C@@]5(C)C/C(=C/O)C(=O)C(C)(C)[C@@H]5CC[C@]43C)[C@@H]2C1` the value was 4.77% (active); for `C=CCn1c(SCC(=O)Nc2ccc(C(=O)/C=C/c3cc4cc(OC)ccc4nc3Cl)cc2)nnc1-c1ccc(Br)cc1`, 81.3%.
Turning to `C#Cc1cccc(Nc2ncnc3ccc(-c4cnc(N)nc4)cc23)c1`, the growth is 34.2%.
Then `CCCC(=O)NC(c1ccc2c(c1)OCO2)c1ccc2cccnc2c1O` (stereo not given), with -47.7% (active).
Then `COC(=O)/C=C/c1cc(OC(C)=O)c2c(c1)[C@@H](C(=O)OC)[C@H](c1ccc(OC(C)=O)c(OC(C)=O)c1)O2`, with -42.8% (active); and `Cc1cc(N=Nc2ccc(C)c(N=Nc3cc(C)c(N)cc3N)c2)c(N)cc1N`, with 99.9% and 82.5%.
For `COC(C(=O)[C@@H](O)[C@@H](C)O)[C@@H]1Cc2cc3cc(O[C@H]4C[C@@H](O[C@H]5C[C@@H](O)[C@H](O)C(C)O5)[C@H](O)C(C)O4)c(C)c(O)c3c(O)c2C(=O)[C@H]1O[C@H]1C[C@@H](O[C@H]2C[C@@H](O[C@H]3C[C@@H](O)[C@H](OC)C(C)O3)[C@@H](O)C(C)O2)[C@H](O)C(C)O1` (stereo not given in full) the value was -5.47% (active); for `COc1ccc(/C=C/C(=O)c2cc(O)ccc2O)cc1`, 3.32% (active); for `CCc1ccc(Oc2c(-c3ccc(OCc4ccc(Cl)cc4)cc3O)n[nH]c2C(F)(F)F)cc1`, -6.99% (active).
As for `COc1ccc(-c2nc(SCC(=O)Nc3nc(-c4ccccc4)cs3)[nH]c(=O)c2C#N)cc1`, the growth was 92%.
On to `CCN(CC)CCCN1C(=O)c2c(c(C)c3c(oc4cc(O)ccc43)c2C)C1=O`, for which the growth is -47.9% (active).
Then `COc1ccc(/C=C(/C(=O)N2CCN(c3ccccc3)CC2)c2cc(OC)c(OC)c(OC)c2)cc1N`, with -37.5% (active); and `CN(C)Cc1ccccn1`, with 108%; and `N#CSCC1CC(O)(c2ccccc2)C(c2ccccc2)C(c2ccc(F)cc2)O1` (stereo not given), with -24.7% (active).
Then `COc1cc(C2NC(=O)c3ccccc3N2)ccc1OCCCCCOc1c(OC)cc(C2=NOC(c3cc(OC)c(OC)c(OC)c3)C2)cc1OC` (stereo not given), with 68.3%; and `CCOC(=O)Nc1ccc2c(c1)/C(=N\NC(N)=S)c1ccccc1-2`, with 55.4% and 78.8%; and `CCOC(=O)c1cc(C(=O)c2cc(OC)c(OC)c(OC)c2)n2ncc3ccccc3c12`, with 28.7%.
With `CN(C)CC(=O)Nc1ccc2ncnc(Nc3ccc(Oc4cccc(C(F)(F)F)c4)c(Cl)c3)c2c1`, the growth was 2.72% (active).
Consider `CCC(=O)Oc1ccc(/C(=C(/C)Cc2cccc(OC)c2)c2ccc(OCCN(C)C)cc2)cc1`, for which the growth is 91.3%.
For `CC(=O)OCc1nc(C#N)c(N(C)C)o1` the value was 97.5%.
Regarding `CC(=O)NCC(=O)N1[C@@H]2CC[C@H]1c1ccc(Nc3ncc(C(F)(F)F)c(NC4CCC4)n3)cc12`, the growth is 11.8% [2.5 µM].
Turning to `COC(=O)c1ccc(NC(=O)CSc2nc3ccccc3c(=O)n2-c2ccccc2)cc1`, the growth was 93.2%.
For `COc1ccccc1-n1cnc(N)c1C(=O)c1cc(OC)c(OC)c(OC)c1`, the growth was 10.9%.
Consider `Nc1nc(Cl)nc2c1ncn2C1OC(CO)C(O)C1O` (stereo not given), for which the growth was -20.7% (active) and -3.23% (active).
Regarding `O=C1/C(=C/c2ccccc2[N+](=O)[O-])Cc2ccccc21`, the growth is 31.7% and 63.7%.
As for `C=C(C)[C@@H]1CC[C@]2(CO)CC[C@]3(C)[C@H](CC[C@@H]4[C@@]5(C)CC[C@H](NCO)C(C)(C)[C@@H]5CC[C@]43C)[C@@H]12`, the growth was -52% (active).
Take `CC(=O)OC1Oc2ccccc2-c2oc(=O)c(-c3cc(=O)oc4cc(O)ccc34)cc21` (stereo not given): the growth is 47%.
